Experiment [1] deals with Sporothrix brasiliensis CBS 133006. The experiment in a line: growth inhibition relative to untreated control; higher = more growth inhibition (more antifungal activity), active = 80 or more; extreme values may be limits of the assay. The following applies: 1 µM; 48 h. A digest of the protocol: (§1)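 Each value is the percent growth inhibition compared with cells left untreated. Reference isolates were grown as yeast-form cells in brain heart infusion broth with 2% glucose for 7 days at 36°C, then exposed at 1 x 10^5 CFU/ml to library compounds at a final 1 μM for 48 h at 35°C in 5% CO2. Growth was inspected visually under an inverted light microscope and quantified by spectrophotometric readings, with runs in quadruplicate.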

Experiment [2] has as its system Sporothrix schenckii ATCC 32286. The description is as above. To be noted: 1 µM; 48 h. A digest of the protocol:
as §1

Structures are written as SMILES.

For `Cc1[nH]c2ccccc2c1C(c1cccs1)N1CCN(C)CC1` (stereo not drawn), the results for the growth inhibition in experiment [1] and in experiment [2] were 4.75% (inactive) and 15.2% (inactive), respectively.
The like results for `Cc1nnc(NCc2cccc(Cl)c2)c2ccccc12` were, in that order, 3% (inactive) and 8.75% (inactive).
Taken in the same sequence, the figures for `CC1CC1C(=O)NC1CCN(CC2(c3ccccc3)CCCCC2)CC1` (stereo not drawn) were 12.8% (inactive) and 20.5% (inactive).
The like results for `CCOC(=O)NC(=O)c1ccsc1NC(=O)c1nc2ccccc2s1` were, in that order, 32.8% (inactive) and 2.25% (inactive).
On to `Cc1noc(C)c1COc1cccc(C(=O)N=c2[nH]cccc2C)c1`, for which the growth inhibition in experiment [1] is 0% (inactive); in experiment [2] it was 8.25% (inactive).
Taken in the same sequence, the figures for `COc1ccc(OC)c(NCc2ccc3nc(N)nc(N)c3c2Cl)c1` were 93.8% (active) and 89.2% (active).
Taken in the same sequence, the figures for `COc1cccc(-n2nnnc2S(=O)(=O)Cc2ccccc2)c1` were 19% (inactive) and 6% (inactive).
For the molecule `CCCc1ccc(S(=O)(=O)Nc2ccc(CN3CCN(CC4CC4)CC3)cc2)cc1`, the growth inhibition in experiment [1] was 25.5% (inactive); in experiment [2], 2.25% (inactive).
Taken in the same sequence, the figures for `Cc1cc(Cl)ccc1NC(=O)CCc1ccc(S(=O)(=O)NCC(C)C)cc1` were 9.75% (inactive) and 0% (inactive).
For the molecule `Nc1ncnc2c1c(Cc1cccc3ccccc13)nn2CC1CCNCC1`, the growth inhibition in experiment [1] and in experiment [2] was 0% (inactive) each time.
As to `CO[C@@H](C(=O)N1Cc2[nH]nc(NC(=O)c3ccc(N4CCN(C)CC4)cc3)c2C1)c1ccccc1`, the growth inhibition was 16.2% (inactive) in experiment [1] and 1.5% (inactive) in experiment [2].
Taken in the same sequence, the figures for `CCS(=O)(=O)N(Cc1ccco1)Cc1cc2ccc(C)cc2nc1O` were 2.5% (inactive) and 2% (inactive).
The like results for `Nc1nc2cc(-c3cncc(Oc4ccc(F)cc4)c3)ccc2[nH]1` were, in that order, 8.5% (inactive) and 18.5% (inactive).
Turning to `Cc1cc(C)c2cc(C(=O)NC3CCCCCCC3)[nH]c2c1`, the figures for the growth inhibition in experiment [1] and in experiment [2] were 6% (inactive) and 6.25% (inactive), respectively.
As to `COc1cccc(OC)c1C(=O)Nc1ccc(Cl)c(-c2nc3ccccc3s2)c1`, the growth inhibition in experiment [1] is 7.75% (inactive); in experiment [2], 0.75% (inactive).
With `O=C(NC1=NCCS1)c1sc2cc(F)ccc2c1Cl`, the growth inhibition in experiment [1] is 0.75% (inactive); in experiment [2], 0% (inactive).
Taken in the same sequence, the figures for `CC1CCCCN1C(=O)NCCc1coc(-c2ccc(F)cc2)n1` (stereo not drawn) were 11% (inactive) and 0% (inactive).
Taken in the same sequence, the figures for `CCCn1c(NC(=O)c2ccc3ccccc3n2)nc2ccccc21` were 3.5% (inactive) and 0% (inactive).
The like results for `Cc1ccc(S(=O)(=O)Nc2ccc(CN3CCN(C(=O)c4cccc(C#N)c4)CC3)cc2)cc1` were, in that order, 2% (inactive) and 0.5% (inactive).
Consider `COc1ccc(-c2cnc3ccc(NCc4ccc(S(N)(=O)=O)cc4)nn23)cn1`, for which the growth inhibition in experiment [1] was 26.8% (inactive); in experiment [2], 18.2% (inactive).
As to `CCCn1nnc(NC(=O)COc2ccc(C3CCCCC3)cc2)n1`, the growth inhibition was 13.2% (inactive) in experiment [1] and 0.5% (inactive) in experiment [2].
Taken in the same sequence, the figures for `O=C(NCc1nnc2n1CCCCC2)c1ccc(-c2ccc(F)cc2)o1` were 11.2% (inactive) and 0% (inactive).
Turning to `CCCS(=O)(=O)N1CCC(CO)(Cc2ccccc2C(F)(F)F)CC1`, the growth inhibition in experiment [1] and in experiment [2] was 0% (inactive) throughout.
Consider `NCCCC(N)(C(=O)O)C(F)F` (stereo not drawn), for which the growth inhibition was 13.5% (inactive) in experiment [1] and 17.2% (inactive) in experiment [2].
Taken in the same sequence, the figures for `Cc1cc(OCC(=O)Nc2ccc(C(C)C)cc2)n(C)c(=O)c1C#N` were 3.5% (inactive) and 8% (inactive).
Taken in the same sequence, the figures for `O=C(Nc1nc(-c2ccccn2)cs1)c1cncn1-c1ccccc1` were 17.5% (inactive) and 15.2% (inactive).
The like results for `Cc1cc(C)n2nc(C(=O)Nc3cc(C(F)(F)F)ccc3N3CCOCC3)nc2n1` were, in that order, 0.25% (inactive) and 12.5% (inactive).
As for `O=C(Nc1c(O)cccc1-c1nc2c(C(=O)O)cccc2o1)c1cc(-c2ccccc2)on1`, the growth inhibition in experiment [1] is 38.2% (inactive); in experiment [2] it was 3.75% (inactive).
The like results for `O=C(Nc1cccnc1)c1c(O)c2cccc3c2n(c1=O)CC3` were, in that order, 19.5% (inactive) and 11.2% (inactive).
The like results for `O=C([C@@H](c1ccc(Cl)cc1)c1cccnc1)N1CCN(c2ccc(C(F)(F)F)cc2)CC1` were, in that order, 25.2% (inactive) and 2% (inactive).
In the case of `CC1CS(=O)(=O)CCN1/N=C/c1ccc([N+](=O)[O-])o1` (stereo not drawn), the figures for the growth inhibition in experiment [1] and in experiment [2] were 6% (inactive) and 7% (inactive), respectively.
For the molecule `COc1ccc2nc(C)cc(OCC(=O)NCc3ccccc3)c2c1`, the growth inhibition is 1.75% (inactive) in experiment [1] and 14.8% (inactive) in experiment [2].
Turning to `Nc1nccc2ccc(-c3ccc4nccn4c3)cc12`, the growth inhibition was 5.5% (inactive) in experiment [1] and 13.5% (inactive) in experiment [2].
Regarding `CN1CCC(c2cc(-c3ccncc3)c(-c3ccc(F)cc3)[nH]2)CC1`, the growth inhibition in experiment [1] is 9% (inactive); in experiment [2], 10% (inactive).
Taken in the same sequence, the figures for `CCc1nc2ccc(C(=O)NCc3ccc4c(c3)OCO4)cn2c1N(C)Cc1cccs1` were 7% (inactive) and 2.75% (inactive).
The like results for `O=C(C1CCN(c2nnnn2-c2ccccc2)CC1)N1CCc2ccccc2C1` were, in that order, 2.5% (inactive) and 3% (inactive).
Regarding `CCC(NC(=O)c1ccccc1NC(=O)c1ccc(C)cc1)C(=O)OC` (stereo not drawn), the growth inhibition was 10% (inactive) in experiment [1] and 5.75% (inactive) in experiment [2].
The like results for `CCOc1ccc2cc(-c3nn(C(C)(C)C)c(N)c3C(N)=O)cnc2c1` were, in that order, 0% (inactive) and 2.5% (inactive).
The like results for `COc1cc(NC(=O)Cc2nn(C)c(=O)c3ccccc23)ccc1Cl` were, in that order, 4.5% (inactive) and 0% (inactive).
`COc1ccc(-c2cc(NC(=O)c3ccc(F)cc3Cl)ccc2OC)cc1`: the values for the growth inhibition in experiment [1] and in experiment [2] were 0% (inactive) and 6.75% (inactive), respectively.
The like results for `Brc1cncc(-c2cc(NCCCn3ccnc3)nc(-c3ccccc3)n2)c1` were, in that order, 22% (inactive) and 3.5% (inactive).
Taken in the same sequence, the figures for `O=C(Nc1ccc(F)c(-c2nc3cc(-c4ccccc4)cnc3[nH]2)c1)N1CCCC1` were 12.5% (inactive) and 7.75% (inactive).
Taken in the same sequence, the figures for `CN1CCN(S(=O)(=O)c2ccc(-c3ccc4c(Nc5ccc6nn[nH]c6c5)ccnc4c3)cc2)CC1` were 4.25% (inactive) and 7.5% (inactive).
As to `CC(C)(C)c1ccc(N[C@@H]2CCCC[C@H]2NC(=O)c2ccco2)cc1`, the growth inhibition was 7.25% (inactive) in experiment [1] and 0.75% (inactive) in experiment [2].
With `Clc1ccc(Cl)c(CO[C@H]2CCCC[C@@H]2n2ccnc2)c1`, the growth inhibition in experiment [1] is 18% (inactive); in experiment [2], 5.5% (inactive).
Turning to `Oc1c(I)cc(I)c2cccnc12`, the results for the growth inhibition in experiment [1] and in experiment [2] were 99.5% (active) and 94.5% (active), respectively.
Taken in the same sequence, the figures for `O=C(c1cc2ccccc2o1)N1CCN(Cc2ccc3c(c2)OCO3)CC1` were 12.8% (inactive) and 7.25% (inactive).
For `C[C@H](C(N)=O)N1CCCC[C@@H]1c1ccc(OCc2cccc(F)c2)cc1`, the growth inhibition in experiment [1] was 0% (inactive); in experiment [2], 2% (inactive).
The like results for `CCOC(=O)c1noc(N)c1-c1ccccc1` were, in that order, 16.5% (inactive) and 0% (inactive).

The record behind these values is the supplement of paper PMC7556523.
